In PubChem BioAssay (NCATS) one finds Potency and outcome data, which are given here for 33 compounds.

SMILES strings stand for the structures. Where “and” joins values, the source holds several entries; their conditions need not be identical. Equal entries are not always repeated. Records with an inconclusive call do not appear. The source holds several records for some structures; these can differ, active in one and inactive in another. Calls of active or inactive are those of the source. Calls follow the shape of the dose curve; as a rule, active = well fitted curve in the direction sought with a large enough effect; inconclusive = small, poorly fitted or top-dose-only effect, or another doubt; inactive = no such curve, though single readings can be large; an effect the other way counts as inactive or inconclusive.

Assay [1] deals with Glutathione peroxidase 1 (Homo sapiens) (UniProt P07203). The assay can be described thus: Primary qHTS Assay for Inhibitors of Recombinant Selenoprotein Glutathione Peroxidase 1 (GPX1) (AID 1845191). Also: nearly all actives have a fitted effect of over 65% in size. In outline: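 10 nM GPX1 + cpd, 30 min RT; start w/ 1 mM GSH, 0.5 mM cumene hydroperoxide, 0.5 mM NADPH, 100 nM GR, 0.01% BSA; buffer 50 mM Tris-HCl pH 7.5, 2 mM EDTA, 150 mM NaCl; Fl 340/450, 0 & 15 min.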
A general note: In qHTS, concentration-response curves come from the screen itself.

The target of assay [2] is Phospholipid hydroperoxide glutathione peroxidase GPX4 (Homo sapiens) (UniProt P36969). The assay can be described thus: Primary qHTS Assay for Inhibitors of Recombinant Selenoprotein Glutathione Peroxidase 4 (GPX4) (AID 1845192). Also: nearly all actives have a fitted effect of over 65% in size. Also: potency is read from the fitted curve at half-maximal effect. The procedure, abridged:
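NADPH consumption, followed by fluorescence at 340/450 nm between 0 and 15 min, reports GPX4 activity via coupled glutathione reductase (100 nM). Enzyme 200 nM was pre-exposed to compound 30 min; 0.5 mM cumene hydroperoxide and 1 mM GSH served as substrates.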

Assay [3] in a line: Quantitative High-Throughput drug screen in 47 multiple myeloma cell lines against the NCATS MIPE library collection: EJM_DSMZ cell viability assay (AID 1918926; also: nearly all actives have a fitted effect of over 30% in size; also: potency is read from the fitted curve at half-maximal effect). In outline:
(§1)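 CellTiter-Glo luminescence (ATP) after 48 h compound exposure, 37C/5% CO2; 500 cells/well; MIPE 4.0 approved/investigational drugs pinned in; DMSO = 100%, media only = 0% viability.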

Assay [4] can be described thus: Quantitative High-Throughput drug screen in 47 multiple myeloma cell lines against the NCATS MIPE library collection: Delta47_JCRB cell viability assay (AID 1918925; also: nearly all actives have a fitted effect of over 45% in size; also: potency is read from the fitted curve at half-maximal effect). The procedure, abridged: as §1
The nature of assay [5]: Quantitative High-Throughput drug screen in 47 multiple myeloma cell lines against the NCATS MIPE library collection: AMO1_DSMZ cell viability assay (AID 1918927; also: nearly all actives have a fitted effect of over 30% in size; also: potency is read from the fitted curve at half-maximal effect). In outline:
as §1

Assay [6] is described as follows: Quantitative High-Throughput drug screen in 47 multiple myeloma cell lines against the NCATS MIPE library collection: ARP1_JJKsccF8 cell viability assay (AID 1918928; also: nearly all actives have a fitted effect of over 40% in size; also: potency is read from the fitted curve at half-maximal effect). The procedure, abridged: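 Myeloma cells, 500 per well, were exposed to MIPE 4.0 drugs by pin transfer for 48 h at 37 °C, 5% CO2. Viability was read as ATP luminescence with CellTiter-Glo, normalised to DMSO-only (100%) and medium-only (0%) wells.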

Assay [7] is described as follows: Quantitative High-Throughput drug screen in 47 multiple myeloma cell lines against the NCATS MIPE library collection: ARD_JJKsccE7 cell viability assay (AID 1918929; also: potency is read from the fitted curve at half-maximal effect). In outline: as §1
In assay [8] the target is Metallo-beta-lactamase type 2 (Klebsiella pneumoniae) (UniProt C7C422). As to the kind of experiment: qHTS to identify inhibitors of the New Delhi Metallo-beta-lactamase (NDM): assay validation screen against the NCATS LOPAC Collection (AID 1794843).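 Also: nitrocefin turnover by NDM-1 measured as 485 nm absorbance at plateau; series mostly up to about 38 µM.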 In outline:
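NDM-1 at 2 nM final in 50 mM HEPES pH 7.0 with 1 uM ZnSO4 and 0.01% Tween20 was preincubated with library compounds in DMSO. Nitrocefin (50 uM stock) was then added, and absorbance at 485 nm was read at the kinetic plateau.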

Assay [9] addresses Luciferin 4-monooxygenase (Photinus pyralis) (UniProt P08659). As to the kind of experiment: Primary firefly luciferase (FLuc) qHTS assay for identification of artifact compounds. (AID 1845220). Also: nearly all actives have a fitted effect of over 60% in size. As to conditions: outcome: dose series up to 54.1 µM. The procedure, abridged: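 FLuc 10 nM; luciferin 10 uM; ATP 10 uM; Tris-acetate pH 7.6, Mg-acetate 10 mM; 15 min RT preincubation; 5 min reaction; luminescence.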

The nature of assay [10]: Primary fluorescence-based thiol-reactive (MSTI) qHTS assay for identification of artifact compounds. (AID 1845221).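 Also: series mostly up to about 54 µM; thiol-reactive compounds lower the probe fluorescence signal; nearly all actives have a fitted effect of over 65% in size.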 The procedure, abridged:
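Reactivity toward the thiol probe MSTI (4 uM) is scored by fluorescence at Ex/Em 525/598 nm after 1 h at room temperature. Acetyl-MSTI and MSTI define the activity scale.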

Assay [11] in a line: Primary redox qHTS assay for identification of artifact compounds. (AID 1845223). The procedure, abridged: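 Amplex Red (25 uM) and HRP (250 mU/mL) in HBSS, with compounds for 15 min, then 250 uM DTT for 30 min, room temperature, dark. Fluorescence 525/598 nm read; normalized to DMSO and 10 uM DA3003; Hill fit.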
A short description of assay [12]: Quantitative High-Throughput drug screen in 47 multiple myeloma cell lines against the NCATS MIPE library collection: FR4_PLB cell viability assay (AID 1918924; also: nearly all actives have a fitted effect of over 35% in size; also: potency is read from the fitted curve at half-maximal effect). The procedure, abridged: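 Primary qHTS used for cherry-picking: cells at 500/well, library compounds for 48 h (37C, 5% CO2), luminescent ATP assay.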

Metallo-beta-lactamase type 2 (Klebsiella pneumoniae), sequence (C7C422 whole entry, looked up): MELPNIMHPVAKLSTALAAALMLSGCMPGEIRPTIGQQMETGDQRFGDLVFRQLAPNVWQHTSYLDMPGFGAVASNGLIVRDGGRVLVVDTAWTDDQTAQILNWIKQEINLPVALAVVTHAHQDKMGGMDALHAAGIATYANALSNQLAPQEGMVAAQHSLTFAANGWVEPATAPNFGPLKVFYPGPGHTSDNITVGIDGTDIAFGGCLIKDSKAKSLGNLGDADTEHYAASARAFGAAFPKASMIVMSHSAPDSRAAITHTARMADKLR
Phospholipid hydroperoxide glutathione peroxidase GPX4 (Homo sapiens), sequence (P36969 whole entry, looked up): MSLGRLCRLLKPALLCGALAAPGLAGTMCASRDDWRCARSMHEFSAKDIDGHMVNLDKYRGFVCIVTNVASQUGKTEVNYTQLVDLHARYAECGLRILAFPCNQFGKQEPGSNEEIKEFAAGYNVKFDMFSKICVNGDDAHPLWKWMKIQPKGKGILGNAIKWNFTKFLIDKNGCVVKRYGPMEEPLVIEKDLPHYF
Glutathione peroxidase 1 (Homo sapiens), sequence (P07203 whole entry, looked up): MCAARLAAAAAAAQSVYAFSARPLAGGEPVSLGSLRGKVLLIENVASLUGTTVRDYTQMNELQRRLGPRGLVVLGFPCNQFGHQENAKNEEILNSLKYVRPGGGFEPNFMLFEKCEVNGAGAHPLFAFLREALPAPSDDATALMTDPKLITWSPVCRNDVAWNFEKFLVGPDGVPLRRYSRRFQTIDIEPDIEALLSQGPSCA

As to `Clc1ccccc1C(c1ccccc1)(c1ccccc1)n1ccnc1`, the Potency result in assay [1], in [2] and in [3] was “inactive” throughout.
Turning to `Cc1ccccc1N1C(=O)c2cc(S(N)(=O)=O)c(Cl)cc2NC1C` (stereo not given), the Potency result in [1], in assay [2], in assay [4], in [3], in assay [5] and in assay [6] was “inactive” throughout. Also, in [7], the Potency entry was “inactive”.
On to `Nc1nnc(-c2cccc(Cl)c2Cl)c(N)n1`, for which the result in assay [8] was inactive. The Potency result in assay [1], in assay [2], in [3] and in assay [6] was “inactive” each time.
For the compound `CN(C)CCOC(c1ccccc1)c1ccccc1`, the Potency result in assay [1], in assay [2], in assay [3], in assay [5] and in [6] was “inactive” in each case. Also, the Potency in [4] is 8.33 µM (active).
Regarding `CC1(CN2CCC(n3c(=O)[nH]c4ccccc43)CC2)OCc2ccccc2-n2cccc21` (stereo not given), the Potency entry in assay [1], in assay [2], in assay [6] and in assay [7] was “inactive” each time.
On to `Nc1c2c(nc3ccccc13)CCCC2`, for which, in assay [8], the result was inactive. In addition, the Potency result in [1], in [2], in [3] and in assay [7] was “inactive” each time.
For the compound `COc1ccc(CCN(C)CCCC(C#N)(c2ccc(OC)c(OC)c2)C(C)C)cc1OC` (stereo not given), the Potency entry in assay [1] and in assay [2] was “inactive” throughout.
Consider `CC12CC3CC(C)(C1)CC(N)(C3)C2`, for which the Potency entry in assay [1], in assay [2], in [6] and in assay [7] was “inactive” throughout.
Regarding `NCCCCCC(=O)O`, the compound was called inactive in assay [8]. The Potency entry in assay [1], in assay [2], in assay [3], in assay [5] and in assay [7] was “inactive” throughout.
For `CCCNCC(O)COc1ccccc1C(=O)CCc1ccccc1` (stereo not given), the call in assay [8] was inactive. The Potency result in [1], in assay [2] and in [6] was “inactive” each time.
On to `CS(=O)(=O)CCNCc1ccc(-c2ccc3ncnc(Nc4ccc(OCc5cccc(F)c5)c(Cl)c4)c3c2)o1`, for which the Potency result in assay [1] and in assay [2] was “inactive” each time. In addition, the outcome in assay [9], in [10] and in assay [11] was inactive. Besides, the Potency was 14.8 µM (active) in [12]; 0.235 µM (active) in assay [4]; 0.0235 µM (active) in [3]; 2.35 µM (active) in [5]; 6.62 µM (active) in assay [7].
For the compound `O=c1c(-c2ccc(O)cc2)coc2cc(O)cc(O)c12`, in [8], the compound was called inactive. Also, the Potency result in assay [1], in assay [2] and in assay [3] was “inactive” each time. In addition, the results for the Potency in [5] and in [7] were 16.6 µM (active) and 14.8 µM (active), respectively.
With `COc1cc2nc(N(C)CCCNC(=O)C3CCCO3)nc(N)c2cc1OC` (stereo not given), the result in assay [8] was inactive. Further, the Potency entry in assay [1] and in assay [3] was “inactive” in each case.
Take `CN1C(C(=O)Nc2ccccn2)=C(O)c2ccccc2S1(=O)=O`: in assay [8], the compound was classed as inactive. Besides, the Potency result in assay [1], in assay [2], in [3], in [6] and in assay [7] was “inactive” each time.
For the compound `COc1ccc2c(c1)c(CC(=O)O)c(C)n2C(=O)c1ccc(Cl)cc1`, the Potency entry in assay [1], in [2] and in assay [6] was “inactive” throughout.
As to `COc1cc2nc(N3CCN(C(=O)c4ccco4)CC3)nc(N)c2cc1OC`, the call in assay [8] was inactive. Besides, the Potency result in assay [2] is “inactive”. Also, the Potency is 5.9 µM (active) in [5], 26.4 µM (active) in [6] and 9.35 µM (active) in assay [7].
With `CCOC(=O)C(C)(C)Oc1ccc(Cl)cc1`, the result in assay [8] was inactive. The Potency result in assay [1], in assay [2], in assay [3] and in [6] was “inactive” throughout.
For `Cc1cnc(C(=O)NCCc2ccc(S(=O)(=O)NC(=O)NC3CCCCC3)cc2)cn1`, the compound was classed as inactive in [8]. The Potency result in assay [1], in assay [2], in [5] and in [7] was “inactive” in each case. Besides, the Potency in assay [6] is 18.7 µM (active).
Consider `C[C@@H]1CC(=O)NN=C1c1ccc(NN=C(C#N)C#N)cc1`, for which the Potency result in assay [1], in assay [2], in [5] and in assay [7] was “inactive” each time. The Potency in assay [12] and in assay [6] was 23.5 µM (active) each time.
As to `Cc1ccc(C(=O)Nc2ccc(S(=O)(=O)O)c3cc(S(=O)(=O)O)cc(S(=O)(=O)O)c23)cc1NC(=O)c1cccc(NC(=O)Nc2cccc(C(=O)Nc3cc(C(=O)Nc4ccc(S(=O)(=O)O)c5cc(S(=O)(=O)O)cc(S(=O)(=O)O)c45)ccc3C)c2)c1`, the result in assay [8] was inactive. Further, the Potency result in assay [1], in [3], in assay [6] and in [7] was “inactive” each time. Also, in assay [2], the Potency entry was “inactive and 7 µM (active)”.
For the compound `CN(C)C(=N)N=C(N)N`, the Potency entry in assay [3], in assay [5] and in assay [7] was “inactive” in each case.
Regarding `Clc1ccc(C(c2ccccc2Cl)C(Cl)Cl)cc1` (stereo not given), the compound was classed as inactive in [8]. Also, the Potency entry in assay [1] and in assay [2] was “inactive” each time. Further, the Potency in assay [5] was 1.87 µM (active).
Turning to `COc1ccc2[nH]cc(CCNC(C)=O)c2c1`, the result in assay [8] was inactive. For the same compound, the Potency entry in [1], in [2], in assay [3] and in assay [7] was “inactive” throughout. Also, in assay [5], the Potency is 0.235 µM (active).
With `O=C(C1CCCCC1)N1CC(=O)N2CCc3ccccc3C2C1` (stereo not given), the Potency entry in assay [1], in assay [2], in assay [12], in assay [3], in [5] and in assay [6] was “inactive” throughout. The Potency entry in assay [7] is “inactive”.
Consider `Cn1c(=O)c2[nH]cnc2n(C)c1=O`, for which the Potency entry in [1], in assay [2], in assay [12], in assay [3], in assay [5] and in assay [6] was “inactive” throughout.
As for `CCC1(c2ccccc2)C(=O)NCNC1=O`, the Potency result in assay [1], in assay [2], in assay [3] and in assay [6] was “inactive” throughout. Further, the Potency in assay [4] was 2.96 µM (active); in assay [5], 10.5 µM (active); in assay [7] it was 14.8 µM (active).
Turning to `COC(=O)Nc1nc2ccc(C(=O)c3cccs3)cc2[nH]1`, the compound was classed as inactive in assay [8]. For the same compound, the Potency entry in assay [1] and in assay [2] was “inactive” each time. The Potency in assay [5] was 0.001 µM (active); in assay [6] it was 0.0042 µM (active); in assay [7], 0.001 µM (active).
As for `CC(C(=O)O)c1cccc(C(=O)c2ccccc2)c1` (stereo not given), the compound was classed as inactive in assay [8]. Besides, the Potency entry in [1], in assay [2] and in [5] was “inactive” in each case.
`CC(C)NCC(O)c1ccc(O)c(O)c1` (stereo not given): the result in assay [8] was inactive. The Potency entry in assay [1] and in assay [2] was “inactive” throughout. Further, the Potency was 14.8 µM (active) in assay [3], 5.26 µM (active) in assay [5] and 5.9 µM (active) in assay [7].
For `CC(COc1ccccc1)N(CCCl)Cc1ccccc1` (stereo not given), the Potency entry in assay [1], in [2], in [5] and in assay [6] was “inactive” each time. Besides, the Potency in assay [7] was 16.6 µM (active).
As to `C[C@](N)(Cc1ccc(O)c(O)c1)C(=O)O`, the Potency entry in [1] and in assay [7] was “inactive” in each case. The Potency result in assay [2] is “inactive and 14.3 µM (active)”.
For the compound `CCOC(=O)c1ncn2c1CN(C)C(=O)c1cc(F)ccc1-2`, in assay [8], the outcome was inactive. Also, the Potency entry in [1], in assay [2], in assay [5] and in [7] was “inactive” throughout. For the same compound, the Potency in assay [6] was 16.6 µM (active).
On to `Fc1ccc([C@@H]2CCNC[C@H]2COc2ccc3c(c2)OCO3)cc1`, for which the compound was called inactive in [8]. Besides, the Potency entry in assay [1], in assay [2], in [3] and in [7] was “inactive” each time.
